From PubChem BioAssay
Compounds with a hit are over-represented: about 1.9% of the library has one in this group of screens.
CaV13 ICDI inh = Primary screen for inhibitors of IQ motif and Ca2+-dependent inactivation inhibitor domain binding in CACNA1D, Förster resonance energy transfer in living cells, … | HEK cells, CFP/YFP FRET ICDI-IQ, plate reader, 10 min; percent FRET-ratio fall versus neutral wells | inhibition, % at 12.3 µM | hit rate 0.098% among 340,000 | AID 743397;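 active = mean replicate inhibition of at least 30% and at least 1% of replicates passing that level; inconclusive = only one of the two criteria is met; inactive = neither criterion is met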
ATG4B inhibitor = ATG4B protease inhibitors, primary screen, biochemical, fluorescence, uHTS; inhibition, % at 8.33 µM; ATG4B cleavage of LC3-PLA2, NBD-HPC fluorescence, 1 h; Cysteine protease ATG4B (Homo sapiens), Q9Y4P1; AID 504462, 2011; hit rate 0.51% among 340,000; in the data active = inhibition above about 40%
Target sequence (Q9Y4P1 whole entry, looked up): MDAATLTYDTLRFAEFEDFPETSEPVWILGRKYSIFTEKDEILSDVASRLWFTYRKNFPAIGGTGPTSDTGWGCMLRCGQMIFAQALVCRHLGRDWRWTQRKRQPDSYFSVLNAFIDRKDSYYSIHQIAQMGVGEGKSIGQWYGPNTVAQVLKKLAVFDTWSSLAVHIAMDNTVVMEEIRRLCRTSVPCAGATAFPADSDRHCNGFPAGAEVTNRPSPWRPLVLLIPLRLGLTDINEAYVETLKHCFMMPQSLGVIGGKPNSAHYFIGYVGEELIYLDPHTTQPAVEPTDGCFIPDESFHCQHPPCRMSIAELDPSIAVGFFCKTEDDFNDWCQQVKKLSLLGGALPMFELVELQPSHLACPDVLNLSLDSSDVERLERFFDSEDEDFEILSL
DSG3 Ab inh = inhibitors of pemphigus antibody binding to DSG3, primary screen, biochemical, bead-based, flow cytometry, scFv-GFP; Desmoglein-3 (Homo sapiens), P32926; binding (percent of control), % at 10 µM; DSG3-coupled beads, scFv-anti-DSG3-GFP binding; stronger effect = lower value; hit rate 0.48% among 310,000;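 active = binding more than 3 SD below its plate's average and above zero; inconclusive = below that plate limit but binding exactly zero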
Vif inh = HIV Vif self-association inhibitors, primary screen, imaging, HEK293T, single point; HEK293T cells, Vif self-association by quenched fluorescence, 24 h; inhibition, % at 7.49 µM; hit rate 0.35% among 340,000; in the data active = inhibition above about 50%, passing the limit was not always enough; inconclusive = no clear call, values can overlap the other calls; inactive = below about 31%
NSD2 inh = NSD2 histone methyltransferase inhibitors, primary screen, biochemical, AlphaScreen, single concentration, set 2. Histone-lysine N-methyltransferase NSD2 (Homo sapiens), O96028. NSD2 peptide methylation, 120 min. inhibition, % at 12.5 µM. hit rate 0.54% among 310,000. AID 743445, 2014; in the data active = inhibition above about 50%
Glyco luc inh = increase of ERlucT glycosylation luciferase signal, primary screen, N-linked glycosylation inhibitor project, D54 ERlucT cells, luminescence, set 2; D54 ERlucT glycosylation luciferase reporter, 24 h; percent of 100 nM tunicamycin response; reporter increase, % at 12.5 µM; hit rate 0.23% among 360,000; AID 588692, 2011;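 active = mean luciferase reporter signal, scaled so untreated is 0 and the glycosylation-blocking control 100, at or above a set limit in every replicate; inconclusive = mean reaches the limit but not every replicate does; inactive = mean below the limit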;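 also: luciferase carries N-glycosylation sites so blocking glycosylation raises the light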
Large screens that a line does not name were inactive.

O=C(CSc1nnc(Nc2ccccc2)s1)Nc1ccc(S(=O)(=O)N2CCOCC2)cc1	none
O=C(COC(=O)c1n[nH]c2ccccc12)Nc1ccccc1F	none
Cc1nc(NS(=O)(=O)c2ccccc2)sc1NC(=O)Nc1ccccc1	DSG3 Ab inh 28
CCCn1c(=O)c2ccccc2n2c(SC(C)C(N)=O)nnc12 (stereo not drawn)	none
COc1ccc(N2CCc3c(C)nc4c(OC)cccc4c32)cc1	Glyco luc inh 35 (no result: NSD2 inh)
S=C1N(c2ccccc2)CN(CCN2CCOCC2)CN1c1ccccc1	none
OCCN1CN=C(Nc2nc3ccccc3s2)NC1	none
O=[N+]([O-])c1ccc2[nH]c(O)c(N=Nc3ccc(F)cc3)c2c1	none
Cc1cc(C)c2nc3nc(C)c(C)cc3c(N)c2c1	Glyco luc inh 95.1
Cc1cc(Nc2ccc(Cl)cc2)n(-c2ccccc2)n1	none
COc1ccc(C(=O)C2CCN(C(=S)NCCc3ccc(OC)c(OC)c3)CC2)cc1	DSG3 Ab inh -9.4
COc1ccccc1N1CCN(c2nc(C)nc3c2oc2ccccc23)CC1	ATG4B inhibitor 45.2, Glyco luc inh inconclusive
Cn1c(SCC(=O)NCc2cccs2)nnc1-c1ccncc1	Vif inh 59
COCCCNC(=S)Nc1ccc(OC(F)F)cc1C	none
Cc1ccc(/C=N/c2sc3c(c2C#N)CCC3)s1	Vif inh 53
CCN1CCN(C(CNS(=O)(=O)c2ccc(C)cc2)c2cccnc2)CC1 (stereo not drawn)	Vif inh 53
O=C(NCc1nnnn1-c1ccc(Cl)cc1)C1CC(=O)N(c2ccc(F)cc2)C1 (stereo not drawn)	CaV13 ICDI inh 36 (no result: ATG4B inhibitor)
COc1ccc(-c2nnc(SCc3nc4ccccc4c(=O)[nH]3)o2)cc1	Vif inh 52 (no result: NSD2 inh)
COC(=O)c1cc(=O)n(Cc2ccc3c(c2)OCO3)c(=Nc2ccc(F)c(Cl)c2)s1	CaV13 ICDI inh 38 (no result: NSD2 inh)
CC(=O)n1nc(-c2cccnc2)nc1N	none
Cc1ccc(NC(=O)Cn2c(=O)c3cccn3c3ccccc32)c(Cl)c1	DSG3 Ab inh 31.9
COC(=O)C1=C(C)N(CCc2c[nH]c3ccccc23)C(=O)/C1=C\N(C)C	none
Cc1ccc(NC(=O)N2CCCc3ccccc32)cc1C	none (no result: CaV13 ICDI inh, Vif inh, Glyco luc inh)
N#CC(=Cc1ccccn1)c1nc(-c2ccc(Cl)cc2)cs1	Vif inh 102.7, Glyco luc inh 41.5 (no result: ATG4B inhibitor)
O=C(Cc1nnc(NC(=O)c2ccccc2)s1)N/N=C\c1ccc(O)c(O)c1	NSD2 inh 68
O=C(CCCC(=O)OCC(F)(F)C(F)F)Nc1ccc(NC(=O)CCCC(=O)OCC(F)(F)C(F)F)cc1	none
Cc1ccc(NC(=O)N2CCN(C(=O)C3CCCO3)CC2)cc1 (stereo not drawn)	none (no result: CaV13 ICDI inh, Vif inh)
Cc1nc(CSc2nc3[nH]ncc3c(=O)n2-c2ccccc2)cs1	none (no result: CaV13 ICDI inh)
S=C(Nc1ccccc1Oc1ccccc1)NC1CCCC1	none
CSc1ccc(CCNC(=O)C2CCCN(S(=O)(=O)N3CCOCC3)C2)cc1 (stereo not drawn)	DSG3 Ab inh 77
CN(C)c1ccc(P(=O)(Nc2ccccc2)N2CCOCC2)c(NC(=O)c2cccs2)c1 (stereo not drawn)	none
CCCS(=O)(=O)N1CCCC(C(=O)NCCCN2CCN(c3ccccc3F)CC2)C1 (stereo not drawn)	Vif inh 59 (no result: CaV13 ICDI inh)
O=C(Nc1ncccc1O)c1ccc(NS(=O)(=O)c2ccc3[nH]c(=O)[nH]c3c2)cc1	none
Cc1ccc(C)c(NC(=S)Nc2cccnc2)c1	none
COc1ccc(S(=O)(=O)NCC(=O)N(CC(=O)NCC2CCCO2)Cc2ccccc2)cc1 (stereo not drawn)	Vif inh 71
CCOc1ccc2cc(C#N)c(SCC(=O)N3CCOCC3)nc2c1	none
